Compound activity from PubChem.
BAZ2B block: qHTS Assay for Inhibitors of BAZ2B. Bromodomain adjacent to zinc finger domain protein 2B (Homo sapiens), Q9UIF8. Potency, µM (series often up to 114 µM), inactives show at the highest dose activity change, negative = inhibition, most hits filed as inhibitors. AlphaScreen BAZ2B-H3K14Ac peptide displacement. 360,000 compounds, 4.4% hits; further: potency means the concentration at half of the fitted maximal effect; on the % scale 0 is the no-effect control and ±100 the full control effect; nearly all actives have a fitted effect of over 60% in size
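AlphaScreen displacement: compounds (up to 110uM) incubated 30 min at room temperature with a preformed 50 nM BAZ2B/50 nM biotinylated H3K14Ac peptide complex in PBS pH 7.4 with Tween-20. Donor and acceptor beads at 10 ug/mL final added, 20 min light-protected before reading.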
Six1-Eya2 blk: qHTS Assay for Inhibitors of the Six1/Eya2 Interaction | Homeobox protein SIX1 (Homo sapiens) + Protein phosphatase EYA2 (Homo sapiens), … | AlphaScreen GST-Six1/His-Eya2 binding, biochemical; hits give low values | activity change, % (no concentration beside the values) | 360,000 compounds, 0.56% hits | AID 651725, 2012; in the data active means activity change below about -65%; inconclusive means mostly about -30% to -63%; further: on the % scale 0 is the no-effect control and ±100 the full control effect
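GST-Six1 + His-Eya2 (5X stock: 250/500 nM); Tris pH 8.0, 300 mM NaCl, 0.05% BSA, 0.02% Tween 20; GSH donor/Ni acceptor beads; 1 h 37 °C dark; AlphaScreen readout.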
HP1b binding inh: HTS for Inhibitors of HP1-beta Chromodomain Interactions with Methylated Histone Tails; Chromobox protein homolog 1 (Homo sapiens), P83916; AlphaScreen HP1-beta / biotin-H3K9me3 peptide binding; Potency, µM (doses to about 114 µM), without a hit: at the top dose activity change, negative = inhibition, most hits filed as inhibitors; 390,000 compounds, 0.56% hits; further: potency means the concentration at half of the fitted maximal effect; nearly all actives have a fitted effect of over 70% in size
Target sequence (P83916 whole entry, looked up): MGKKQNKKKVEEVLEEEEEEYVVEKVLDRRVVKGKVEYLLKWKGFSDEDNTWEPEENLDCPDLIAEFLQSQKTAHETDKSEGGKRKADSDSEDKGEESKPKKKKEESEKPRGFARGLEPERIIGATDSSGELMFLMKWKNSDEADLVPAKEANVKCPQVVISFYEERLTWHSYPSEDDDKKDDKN
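HP1-beta protein (50 nM final) preincubated 30 min at room temperature with biotinylated H3(1-18)K9me3 peptide (50 nM) in PBS pH 7.4, 0.01% Tween-20, then compound added for 30 min. AlphaScreen streptavidin donor/nickel chelate acceptor beads (10 ug/mL final), 30 min dark, luminescence read.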
CtBP-E1A inh: qHTS Assay for Inhibitors of the CtBP/E1A Interaction. CtBP / adenovirus E1A interaction (AlphaScreen). AlphaScreen GST-E1A/His-CtBP binding, 1536-well; hits give low values. activity change, % (concentration not given with the values). 340,000 compounds, 0.49% hits. AID 651724, 2012; in the data active means activity change below about -65%; inconclusive means mostly about -30% to -63%; further: on the % scale 0 is the no-effect control and ±100 the full control effect
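In 5 uL wells, 23 nL compound meets equimolar GST-E1A and His-CtBP (5X stock 125 nM each) for 2 h, 37 °C. Beads (5X, 50 ug/mL) then 1 h, 37 °C, dark.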
G9a inh: qHTS Assay for Inhibitors of Histone Lysine Methyltransferase G9a; Histone-lysine N-methyltransferase EHMT2 (Homo sapiens), Q96KQ7; G9a H3K9 monomethylation, AlphaScreen, 2 h; Potency, µM (series often up to 102 µM), for the others: top-dose activity, negative = inhibition, actives largely listed as inhibitors; 350,000 compounds, 8.8% hits; AID 504332, 2011; further: potency means the concentration at half of the fitted maximal effect; on the % scale 0 is the no-effect control and ±100 the full control effect; nearly all actives have a fitted effect of over 75% in size
Target sequence (Q96KQ7 913-1193 limits assumed): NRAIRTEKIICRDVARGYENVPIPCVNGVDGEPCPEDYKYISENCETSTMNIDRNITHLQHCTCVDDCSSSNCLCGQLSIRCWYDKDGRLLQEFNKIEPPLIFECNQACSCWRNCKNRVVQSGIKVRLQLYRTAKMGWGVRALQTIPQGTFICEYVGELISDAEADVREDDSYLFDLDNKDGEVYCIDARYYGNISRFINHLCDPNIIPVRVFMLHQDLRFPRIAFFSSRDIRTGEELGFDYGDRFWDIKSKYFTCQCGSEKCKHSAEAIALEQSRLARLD
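Compounds were preincubated with 20 nM G9a for 15 min, after which biotinylated H3K9 peptide (500 nM) and SAM (20 uM) started a 2 h room-temperature reaction. Monomethylated product was quantified by antibody-based AlphaScreen chemiluminescence.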
JMJD2A Tudor inh: qHTS Assay for Inhibitors of JMJD2A-Tudor Domain; Lysine-specific demethylase 4A (Homo sapiens), O75164; AlphaScreen JMJD2A-Tudor / H3K4me3 peptide binding; 390,000 compounds, 4.4% hits; Potency, µM (top dose mostly 114 µM), for inactives: at the top dose activity change, negative = inhibition, most hits filed as inhibitors; further: potency means the concentration at half of the fitted maximal effect; on the % scale 0 is the no-effect control and ±100 the full control effect; nearly all actives have a fitted effect of over 50% in size
* = called active by the depositor; ? = inconclusive; · = not tested or not shown; [ ] = remark or other dose. Only some compounds are listed: those with a hit (about 10% of all), similar ones and a draw of the others. Unless noted, the call rests on the fitted dose curve; in most records, active means well fitted inhibition curve with a large enough effect; inconclusive means small, poorly fitted or top-dose-only effect; inactive means no such curve, though single readings can be large or run the other way.

SMILES | BAZ2B block | Six1-Eya2 blk | HP1b binding inh | CtBP-E1A inh | G9a inh | JMJD2A Tudor inh
S=C(NCCCN1CCOCC1)N1CCN(c2nc(-c3ccc(Cl)cc3)cs2)CC1 | -13% | -19 | -25% | -22 | -1% | ?
Cc1ccc(N2CCN(c3ncccc3[N+](=O)[O-])CC2)c(C)c1 | 28µM* | ? | ? | -24 | 18µM* | 40µM*
CCCCC(=O)NC(c1ccc(OC)c(OC)c1)c1c(O)ccc2ccccc12 (configuration not stated) | -9% | -6 | -5% | -13 | ? | ?
COc1cc(C2C(C(=O)c3cc4ccccc4o3)=C(O)C(=O)N2CCN2CCOCC2)ccc1OCCC(C)C (configuration not stated) | -14% | 0 | 8% | 1 | · | -30%
O=C(Nc1ncn[nH]1)c1cccc(F)c1 | 50µM* | -11 | · | -8 | 23%[2.33 µM] | ?
Cn1nc(CC#N)c2c(=N)n(N)cnc21 | · | -24 | 2% | -14 | · | 32µM*
O=C(Oc1c(CN2CCOCC2)cc(Cl)c2cccnc12)c1cccs1 | · | -84* | 25% | -86* | 26% | ?
Cc1ccc(-c2nn(-c3ccccc3)cc2C(=O)N2CCN(C3CCS(=O)(=O)C3)CC2)cc1 (configuration not stated) | 7% | 3 | 30% | 1 | 7.1µM* | -4%
C[C@H]1CN([C@@H](C)CO)C(=O)c2cc(Br)cnc2O[C@H]1CN(C)C(=O)Cc1ccccn1 | · | -1 | · | 5 | · | ·
CCNC(=O)N1CCCC(C(=O)c2ccc(C(F)(F)F)cc2)C1 (configuration not stated) | 6% | -2 | 35% | 15 | 22% | 9%
Cc1cccc(-n2c(O)c(C=Nc3cc(O)ccc3C)c3ccccc3c2=O)n1 | -24% | 5 | -30% | 16 | 7% | ?
COCCn1nnnc1C(c1ccc(OC)c(OC)c1)N1CCN(C(=O)c2ccco2)CC1 (configuration not stated) | -4% | 2 | -2% | 0 | -18% | -14%
CCOC(=O)c1ccccc1NC(=O)COC(=O)CSC(C)C(=O)Nc1cc(C)on1 (configuration not stated) | -3% | -1 | 26% | -2 | -5% | -6%
O=C(N/N=C/c1c[nH]c2ccccc12)C1CC1c1ccccc1 (configuration not stated) | -27% | -15 | 6% | 5 | ? | -33%
CCc1sc(C(=O)Nc2ncccc2O)cc1C | 50µM* | -5 | 25% | -4 | 35µM* | -22%
CCOC(=O)c1cnc2c(ccc3ccccc32)c1Nc1ccc(OC)cc1OC | ? | · | -2% | · | ? | ?
O=CC(=Cc1ccccc1)c1ccccc1 | · | -4 | · | 1 | · | ·
Cc1noc(C)c1C(=O)N1CCC[C@@]2(CCN(c3ccccc3)C2)C1 | · | · | · | · | -1%[12.7 µM] | ·
COc1cccc(NC(=S)NC(=O)c2cccnc2)c1 | -37% | -1 | 21% | 6 | 7.9µM* | -6%
Cc1c(Cl)cccc1NC(=O)Nc1c(C)n(C)n(-c2ccccc2)c1=O | -1% | 3 | 38% | 4 | 79µM* | -2%
S=c1[nH]nc(-c2ccco2)n1/N=C/c1ccccn1 | 50µM* | · | · | · | -120% | ·
CN(C)CCn1c(=S)[nH]c2ccccc2c1=O | -1% | 3 | ? | 2 | ? | 50µM*
Cc1cnc(CNc2nc3cc(-c4ccccc4C)sc3c(=O)n2C)cn1 | · | -3 | · | -3 | · | ·
COc1ccc(OC)c(/C=N/n2c(COc3ccccc3)n[nH]c2=S)c1 | 3% | -17 | 44% | -17 | ? | -13%
COCCn1c(C)cc2c(c1=O)C(c1ccccc1F)C(C#N)=C(N)O2 (configuration not stated) | 6% | -6 | 28% | -3 | -1%[12.7 µM] | -6%
CCc1c(C)sc(NC(=S)Nc2cccnc2)c1C(=O)OC | 13% | -5 | 10% | -4 | 45µM* | -7%[57.1 µM]
CCOC(=O)c1c(=O)n(O)c2ccc(OC)cc2[n+]1[O-] | ? | -4 | 3% | -1 | 50µM* | 50µM*
CC1=C(C#N)C(=O)N(C2CCS(=O)(=O)C2)C(=O)/C1=C\c1ccc(C)o1 (configuration not stated) | 45µM* | · | · | · | 20µM* | ·
